L3MBTL1 inh: qHTS Assay for the Inhibitors of L3MBTL1; 230,000 compounds, 0.66% hits; Potency, µM (titrated, usually from 57.1 µM), for inactives: at the highest dose activity, negative = inhibition, hits mostly inhibitors; AlphaScreen L3MBTL1–H3K9me1 peptide binding; Lethal(3)malignant brain tumor-like protein 1 (Homo sapiens), Q9Y468; AID 485360, 2010; note: % is set by controls: 0 for no effect and ±100 for the full control effect; nearly all actives have a fitted effect of over 60% in size
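L3MBTL1 50 nM + b-AHA-H3(1-15)K9me1 75 nM, 30 min RT; compound added, 30 min RT; streptavidin donor/Ni-chelate acceptor beads 10 ug/mL each final, 30 min RT dark; AlphaScreen read.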
BAZ2B inh: qHTS Assay for Inhibitors of BAZ2B | 360,000 compounds, 4.4% hits | Potency, µM (titrated, usually from 114 µM), inactives show top-dose activity change, negative = inhibition, most hits filed as inhibitors | Bromodomain adjacent to zinc finger domain protein 2B (Homo sapiens), Q9UIF8 | AID 504333, 2011 | AlphaScreen BAZ2B-H3K14Ac peptide displacement; note: % is set by controls: 0 for no effect and ±100 for the full control effect; nearly all actives have a fitted effect of over 60% in size
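Complex of BAZ2B and biotin-H3K14Ac (50 nM apiece) forms over 30 min at RT, then faces library compounds up to 110 uM for another 30 min; AlphaScreen beads added, 20 min dark incubation, luminescence read.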
G9a inh: qHTS Assay for Inhibitors of Histone Lysine Methyltransferase G9a; Histone-lysine N-methyltransferase EHMT2 (Homo sapiens), Q96KQ7; AID 504332, 2011; 350,000 compounds, 8.8% hits; G9a H3K9 monomethylation, AlphaScreen, 2 h; Potency, µM (series often up to 102 µM), for inactives: top-dose activity, negative = inhibition, actives largely listed as inhibitors; note: % is set by controls: 0 for no effect and ±100 for the full control effect; nearly all actives have a fitted effect of over 75% in size
Target sequence (Q96KQ7 913-1193 limits assumed): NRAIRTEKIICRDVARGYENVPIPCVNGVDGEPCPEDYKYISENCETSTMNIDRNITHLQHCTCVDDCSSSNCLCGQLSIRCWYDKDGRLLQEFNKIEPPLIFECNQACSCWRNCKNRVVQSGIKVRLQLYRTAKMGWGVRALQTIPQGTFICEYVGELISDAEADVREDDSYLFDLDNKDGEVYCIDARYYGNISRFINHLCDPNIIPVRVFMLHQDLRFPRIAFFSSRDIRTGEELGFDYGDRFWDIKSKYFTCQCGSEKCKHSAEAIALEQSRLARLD
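Enzyme 20 nM + cpd, 15 min RT; add b-H3K9 pep 500 nM / SAM 20 uM; 2 h RT; anti-H3K9me1 Ab 0.5 ug/mL + SA donor / anti-rabbit acceptor beads 20 ug/mL each, 10 min; AlphaScreen read.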
HP1b chromo inh: HTS for Inhibitors of HP1-beta Chromodomain Interactions with Methylated Histone Tails | AlphaScreen HP1-beta / biotin-H3K9me3 peptide binding | 390,000 compounds, 0.56% hits | Chromobox protein homolog 1 (Homo sapiens), P83916 | Potency, µM (top dose mostly 114 µM), for inactives: at the highest dose activity change, negative = inhibition, usual class: inhibitors; note: nearly all actives have a fitted effect of over 70% in size
Target sequence (P83916 whole entry, looked up): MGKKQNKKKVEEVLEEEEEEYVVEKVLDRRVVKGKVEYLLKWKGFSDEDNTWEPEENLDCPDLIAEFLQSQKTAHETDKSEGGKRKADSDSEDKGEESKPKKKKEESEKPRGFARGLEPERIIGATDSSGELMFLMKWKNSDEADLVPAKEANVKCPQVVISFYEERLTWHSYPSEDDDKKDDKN
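HP1-beta protein (50 nM final) preincubated 30 min at room temperature with biotinylated H3(1-18)K9me3 peptide (50 nM) in PBS pH 7.4, 0.01% Tween-20, then compound added for 30 min. AlphaScreen streptavidin donor/nickel chelate acceptor beads (10 ug/mL final), 30 min dark, luminescence read.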
JMJD2A Tudor inh: qHTS Assay for Inhibitors of JMJD2A-Tudor Domain. 390,000 compounds, 4.4% hits. Lysine-specific demethylase 4A (Homo sapiens), O75164. Potency, µM (series often up to 114 µM), for the others: at the top dose activity change, negative = inhibition, most hits filed as inhibitors. AID 504339, 2011. AlphaScreen JMJD2A-Tudor / H3K4me3 peptide binding; note: % is set by controls: 0 for no effect and ±100 for the full control effect; nearly all actives have a fitted effect of over 50% in size
Sfp inh: qHTS Assay for Inhibitors of Bacillus subtilis Sfp phosphopantetheinyl transferase (PPTase) | 4'-phosphopantetheinyl transferase ffp (Bacillus subtilis), Q9F4F7 | Biochemical Sfp PPTase activity, qHTS | Potency, µM, without a hit: largest response in the series, negative = inhibition, usual class: inhibitors | 310,000 compounds, 3.5% hits | AID 1490, 2009;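 note: the enzyme is Sfp with the accession as filed and its product quenches rhodamine fluorescence; 0% = enzyme reaction without inhibitor and -100% = no enzyme wells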
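Sfp 15 nM + cpd, 15 min RT; start w/ rhodamine-CoA 5 uM, BHQ-2-YbbR 12.5 uM (final); 50 mM Hepes pH 7.6, 10 mM MgCl2, 0.01% NP-40, 0.01% BSA; read 525/598 nm at 0 and 30 min.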
Active calls of the source: *; ? = inconclusive; . = no result shown; [ ] = remark or other dose. A selection: hits, their analogues and other compounds. The true share with any hit is near 12%. Calls come from the whole dose curve; as a rule, active = well fitted curve in the direction sought with a large enough effect; inconclusive = small, poorly fitted or top-dose-only effect, or another doubt; inactive = no such curve, though single readings can be large; an effect the other way counts as inactive or inconclusive. Potency is the fitted concentration of half-maximal effect.

SMILES	L3MBTL1 inh	BAZ2B inh	G9a inh	HP1b chromo inh	JMJD2A Tudor inh	Sfp inh
O=C(Nc1cccs1)Nc1ccccc1Cl	.	-8%	?	-4%	-17%	45µM*
CCC(Cc1ccccc1)NC(=O)CN1C(=O)COc2ccc(S(=O)(=O)N3CCCCCC3)cc21 (stereo not given)	.	-10%	-36%[59 µM]	27%	-10%	.
NC(=S)NN=Cc1nccc2ccccc12	.	.	.	-6%[57 µM]	18µM*	.
CCC(C)[C@H]1CNCCN1CCc1cccc2ccccc12 (stereo not given in full)	-8%	?	18%[2.33 µM]	0%	56µM*	.
Cn1cc(C=C2C(=O)OC3(CCCCC3)OC2=O)c2ccccc21	-4%	-15%	.	27%	-22%	-19%
CC(=O)C1=C(O)C(=O)N(CCCN2CCOCC2)C1c1ccccc1[N+](=O)[O-] (stereo not given)	.	?	?	?	-30%	-27%
COc1cccc(OC)c1C(=O)N1CCN(Cc2ccncc2)CC1	2%	20µM*	?	?	8.9µM*	10µM*
CCOC(=O)C1CCCCN1Cc1cccc(F)c1 (stereo not given)	.	50µM*	3.5µM*	?	22µM*	-28%
COc1ccc(C2Nc3ccccc3C(=O)N2CCCN(C)C)cc1COc1ccc(NC(C)=O)cc1 (stereo not given)	.	.	.	.	79µM*	.
CC(/C=N/NC(=O)c1nnn(-c2nonc2N)c1CN(C)C)=C\c1ccco1	.	-33%	79µM*	-10%	-24%	?
CCOC(=O)c1cc(S(=O)(=O)NCc2ccc(OC)cc2)[nH]n1	.	?	13µM*	8%[57 µM]	?	.
CC(=O)N(C)Cc1ccc(C(=O)CCl)cc1	-12%	-9%	?	?	7%	79µM*
N#CCc1ccc(C(=O)c2ccccc2F)s1	-12%	50µM*	?	15%	-12%	-10%
S=c1[nH]c2ccc(Cc3ccc4[nH]c(=S)[nH]c4c3)cc2[nH]1	-3%	-20%	0.28µM*	-11%	-16%	28µM*
CN(C)CCCN(C(=O)CCc1ccccc1)c1nc2ccc(Cl)cc2s1	-12%	?	?	7%	-12%	?
O=C(COC(=O)c1ccc(Br)o1)NCc1ccc(Cl)cc1	?	.	.	28%	-3%	.
CCOC(=O)c1ccc(NC(=O)c2c(NCc3sccc3C)sc3c2CCC(C)C3)cc1 (stereo not given)	.	-15%	?	30%	-33%	.
CC(C)(Oc1ccc(Br)cc1)C(=O)Nc1cc(-c2nc3ccccc3[nH]2)ccc1Cl	.	-18%	-14%[59 µM]	29%	-30%	.
CC(C)c1cc(C(=O)NC(C)c2ccccc2)no1 (stereo not given)	.	2%	4%[59 µM]	47%	5%	.
COc1ccc(OC)c(CNc2ccc(F)c(Cl)c2)c1	.	?	50µM*	-4%	?	3%
O=C(NCc1ccccn1)c1cccc([N+](=O)[O-])c1	-3%	-1%	.	19%	-19%	1%
CC(=O)N1CCC(N(CCN2CCOCC2)C(=S)Nc2ccc(C)cc2C)CC1	.	-3%	1%[59 µM]	42%	3%	15%
S=c1[nH]c2ccc3ccccc3c2[nH]1	-3%	?	.	25%	-16%	-4%
S=c1[nH]nc(-c2cc(-c3ccsc3)n[nH]2)n1-c1cccc2ccccc12	-11%	?	8.9µM*	1%	?	-15%
CCOc1ccc(Nc2oc(-c3ccc(COc4ccc(C)cc4)o3)nc2C#N)cc1	.	?	-25%[59 µM]	4%	-24%	.
SMILES	L3MBTL1 inh	BAZ2B inh	G9a inh	HP1b chromo inh	JMJD2A Tudor inh	Sfp inh
CCN(CC(=O)Nc1ccc(OC)cc1)C(=O)CCS(=O)(=O)c1ccc(C)cc1	.	7%	90%	46%	-1%	4%
NNC(=O)c1sc2nc(N3CCOCC3)c3c(c2c1N)CCCC3	.	-28%	?	34%	-22%	8%
C[C@@H](NC(=O)c1coc(=O)c(Br)c1)c1ccccc1	-9%	1%	-13%[59 µM]	15%	-9%	11%
O=c1cc(CN2CCN(c3ccccc3F)CC2)c2cc(O)c(-c3ccccc3)cc2o1	3%	1%	-12%	-12%	89µM*	6%
COc1cccc(N=Nc2c(C)[nH]n(-c3ccccc3)c2=O)c1	?	6.3µM*	7.9µM*	?	?	-17%
COc1cc(OC)c(NC2=CC(=O)C(=O)c3ccccc32)cc1Cl	.	?	40µM*	?	?	-6%
CCNC(=S)NNC(=O)CSc1nc2ccccc2[nH]1	-5%	-27%	45µM*	8%	-21%	13%
Cn1c(SCC(=O)NCCc2ccccc2)nnc1-c1ccco1	-2%	4%	12%[12.7 µM]	-12%	89µM*	20%
CCC[C@H](NC(C)=O)C(=O)N[C@H]1CC(=O)ONCCCC[C@@H](C(N)=O)NC(=O)[C@H](Cc2c[nH]c3ccccc23)NC(=O)[C@H](CCCN=C(N)N)NC(=O)[C@@H](Cc2ccc3ccccc3c2)NC(=O)[C@H](Cc2cnc[nH]2)NC1=O	.	.	.	.	.	13%
CC(=O)O[C@]1(C(C)=O)CC[C@H]2C3C=C(Cl)C4=CC(=O)[C@@H]5C[C@H]5[C@]4(C)C3CC[C@@]21C (stereo not given in full)	.	.	37%[12.7 µM]	.	.	.
Cc1c(C)n(Cc2ccccc2)c2ccc(C(=O)N3CCN(c4ccccc4)CC3)cc12	.	?	?	?	14µM*	.
Cc1cnc(C=NNC(N)=S)c2cccc(N)c12	.	.	.	?	50µM*	.
CC(=O)N(/N=C/c1ccc(C)cc1)c1nc(CCl)cs1	.	4%	18µM*	22%	-6%	10%
C[n+]1nc(Nc2cccc3ccccc23)sc1-c1ccc(C(=O)O)cc1	.	0%	2%[12.7 µM]	.	.	-16%
CCOC(=O)c1[nH]c2ccccc2c1NC(=S)Nc1cccc(C)c1	-6%	?	40µM*	-13%	?	-29%
O=C(NC(=S)N1CCc2ccccc21)C1CCC1	-7%	-24%	?	17%	-2%	-1%
